This passage reports activity, negative = inhibition and AC50 results from PubChem BioAssay AID1851 (National Center for Advancing Translational Sciences (NCATS), 2009).

The campaign covered roughly 16,000 compounds. About 5,100 (32%) were called active. Inconclusive results (about 25%) are left out. The list shows a part of the results. A number with no mark means an inactive call. The call rests on the fitted dose curve; in most records, active means well fitted curve in the direction sought with a large enough effect; inconclusive means small, poorly fitted or top-dose-only effect, or effect the other way; inactive means no such curve, though single readings can be large or run the other way.
On the % scale 0 is the no-effect control and ±100 the full control effect.

Sequence of Cytochrome P450 3A4 (Homo sapiens) (P08684 whole entry, looked up): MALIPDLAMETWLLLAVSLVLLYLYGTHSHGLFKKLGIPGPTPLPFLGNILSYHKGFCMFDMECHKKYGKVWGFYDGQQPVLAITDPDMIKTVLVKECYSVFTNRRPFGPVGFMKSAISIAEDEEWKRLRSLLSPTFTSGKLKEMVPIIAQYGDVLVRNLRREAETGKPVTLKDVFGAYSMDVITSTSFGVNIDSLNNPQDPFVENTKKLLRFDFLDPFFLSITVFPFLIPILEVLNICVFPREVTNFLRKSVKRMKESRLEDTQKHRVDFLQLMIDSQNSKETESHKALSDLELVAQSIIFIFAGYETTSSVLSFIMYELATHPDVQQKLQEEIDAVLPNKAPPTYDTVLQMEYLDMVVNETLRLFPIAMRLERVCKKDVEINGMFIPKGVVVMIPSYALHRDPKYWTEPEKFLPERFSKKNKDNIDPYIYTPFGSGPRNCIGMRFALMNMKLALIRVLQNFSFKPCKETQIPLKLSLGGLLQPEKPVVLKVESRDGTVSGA

This test has as its target Cytochrome P450 3A4 (Homo sapiens) (UniProt P08684). In words: Cytochrome panel assay with activity outcomes. The following applies: recombinant CYP, pro-luciferin dealkylation, luminescence, p450-cyp3a4; series mostly up to 57.1 µM.
Take `O=S1(=O)OC(c2ccc(O)cc2)(c2ccc(O)cc2)c2ccccc21`: the activity, negative = inhibition was -11.8% [at 11.4 µM]. Still for that read-out and setting: under `CC1Cc2ccccc2N1C(=O)CN1C(=O)COc2ccccc21` (configuration not stated) stands -6.97% [at 2.29 µM]. Broadly, the AC50 is the midpoint of the concentration-response curve, whichever way the signal moves. For `CS(=O)(=O)Nc1cccc(-c2cc(NCc3cccs3)ncn2)c1`, the concentration at half-maximal activity (AC50) is 15.8 µM (active). With `COc1ccc(CNC(=O)c2csc(Cc3ccc(Cl)cc3)n2)cc1`, the AC50 is 3.55 µM (active). On to `CCN1CCC[C@H]1CNC(=O)c1c(OC)ccc(Br)c1OC`, for which the AC50 result was “inactive”. Still for that read-out and setting: the value for `O=C(CCc1ccccc1)Nc1ncn[nH]1` was “inactive”.

Consider `COCCn1c(=O)c(-c2cn(C)c3ccccc23)nc2cnc(N3CCNCC3)nc21`, for which the AC50 was 25.1 µM (active). As to `Cc1noc(NS(=O)(=O)c2ccc(NC(=O)CC34CC5CC(CC(Br)(C5)C3)C4)cc2)c1C`, the AC50 is 6.31 µM (active).

`O=c1c2ccc([N+](=O)[O-])c3cccc(c32)c2nc3ccccc3n12`: the AC50 is 0.891 µM (active).

Turning to `CS(=O)(=O)Nc1cccc(-c2ccc3ncnc(NC4CC4)c3c2)c1`, the AC50 was 6.31 µM (active). On the same count and under the same terms, the value for `NC(=O)C1(N2CCCCC2)CCN(C(=O)c2ccc(-n3cnnn3)cc2)CC1` was “inactive”; that for `CCN1CCN(c2cc(=O)n(-c3cc(Cl)ccc3C)c(=O)[nH]2)CC1` was “inactive”; that for `CN1CCN(c2ncc3nc(-c4ccccc4)c(=O)n(Cc4ccc(F)cc4)c3n2)CC1` was “inactive”. Take `Cc1ccc(N(C(C)C(=O)Nc2cc(Cl)ccc2Oc2ccccc2)S(C)(=O)=O)cc1` (configuration not stated): the AC50 was 4.47 µM (active). As to `CCOC(=O)C1=C(CSc2nc(-c3ccccc3)ccc2C#N)OC(N)=C(C#N)C1c1ccc(OC)cc1` (configuration not stated), the activity, negative = inhibition was -22.9% [at 2.29 µM]. As for `CCOC(=O)C1=C(CSc2nc3ccccc3s2)NC(=O)NC1c1cccc([N+](=O)[O-])c1` (configuration not stated), the concentration at half-maximal activity (AC50) was 6.31 µM (active).

In the case of `O=S(=O)(CC(O)COc1ccccc1Cl)c1ccccc1` (configuration not stated), the activity, negative = inhibition is -5.32% [at 11.4 µM].

For the compound `COc1ccc(C(=O)c2c[nH]c(C(=O)NCc3cccs3)c2)cc1`, the AC50 entry is “inactive”. On to `CCNc1nnc(-c2ccncc2)s1`, for which the activity, negative = inhibition is -14.1% [at 11.4 µM]. Consider `N#CC(c1ccc(Cl)cc1)(c1ncc(C(F)(F)F)cc1Cl)N1CCOCC1` (configuration not stated), for which the half-maximal activity concentration (AC50) is 12.6 µM (active).

Take `CCOC(=O)C1=C(c2ccccc2)N=c2s/c(=C\c3cccc(O)c3)c(=O)n2C1c1cccs1` (configuration not stated): the concentration at half-maximal activity (AC50) is 15.8 µM (active). Turning to `CC(C)(Oc1ccc(-c2cccc3ccccc23)cc1)C(=O)O`, the activity, negative = inhibition is -6.61% [at 11.4 µM]. For the compound `Cc1ccc(NC(=O)c2c(C(F)(F)F)nn(C)c2SCc2cccc(C(F)(F)F)c2)cc1C`, the concentration at half-maximal activity (AC50) was 3.16 µM (active). Still for that read-out and setting: under `O=C(Nc1ccccc1)N1CC2(CCN(C(=O)c3ccco3)CC2)C1` stands “inactive”. Regarding `CCOc1cc(CNCCO)c(Cl)cc1OCC(=O)NCCc1ccccc1`, the half-maximal activity concentration (AC50) is 0.794 µM (active).

Turning to `O=C(N/N=C1/C[C@@H](O)[C@@H](O)[C@@H]2[C@@H]3C(=O)N(Cc4ccccc4)C(=O)[C@H]3CC[C@H]12)OCc1ccccc1`, the activity, negative = inhibition is -21.6% [at 11.4 µM]. Still for that read-out and setting: the value for `CCN(CC)CC#CCC(C)(c1ccccc1)c1ccccc1` was -27.1% [at 2.29 µM]. Regarding `Cc1ccc(-[n+]2cc(=O)o[nH]2)cc1`, the activity, negative = inhibition is -10.5% [at 11.4 µM]. On to `O=C(Nc1ccccc1)N1CCCC2(CCN(C(=O)c3cc(C(F)(F)F)cc(C(F)(F)F)c3)CC2)C1`, for which the AC50 is 15.8 µM (active). In the case of `Cc1cc2c(cc1S(N)(=O)=O)S(=O)(=O)CCC2`, the AC50 entry is “inactive”. With `CCOc1ccc2c(ccc(/C=C\c3cc(C)c4cccnc4c3O)[n+]2C)c1`, the activity, negative = inhibition is -23.9% [at 11.4 µM]. On to `O=[N+]([O-])c1c(NCCO)cc(Sc2nc3ccccc3s2)c2nonc12`, for which the AC50 is 25.1 µM (active). In the case of `CC1(C)CC(=O)C(C(c2cccc(O)c2O)C2C(=O)CC(C)(C)CC2=O)C(=O)C1`, the activity, negative = inhibition was -5.88% [at 11.4 µM].

Consider `CCc1ccccc1NC(=O)c1ccc(F)c(S(=O)(=O)N2CCC(C(N)=O)CC2)c1`, for which the half-maximal activity concentration (AC50) was 15.8 µM (active).

For `CCCCCC1=C2CNC(Cc3ccccc3)(C(=O)OC)C=C2C(C)C1=O` (configuration not stated), the AC50 was 15.8 µM (active). The same measure, in the same setting: the value for `Cc1noc(C)c1-c1nc(NCc2cccs2)c2ccccc2n1` was 6.31 µM (active).

Regarding `COc1cccc(-c2ccc3ncnc(NCc4ccc(OC)cc4OC)c3c2)c1`, the AC50 is 2.51 µM (active).

In the case of `CC(=O)NC1(c2cccc(F)c2)CCN(CC(=O)NC(C)C)CC1`, the AC50 entry was “inactive”. Turning to `Cc1ccc(C(=O)N/C(=C\c2ccc([N+](=O)[O-])cc2)C(=O)NCCc2ccccc2)cc1`, the AC50 is 0.282 µM (active). `O=C(CSc1nc2ccccc2s1)NNC(=S)Nc1ccc(Br)cc1`: the half-maximal activity concentration (AC50) is 2.51 µM (active). The same measure, in the same setting: under `Cc1cc(C)n(-c2ccc(Cl)c(C(=O)O)n2)n1` stands “inactive”; under `CC(=O)[C@H]1CC[C@@H]2[C@H]3CC=C4C[C@@H](O)CC[C@]4(C)[C@H]3CC[C@]12C`, “inactive”. Regarding `O=C(OCn1ncc(Cl)c(Cl)c1=O)c1cccc(C(F)(F)F)c1`, the AC50 result was “inactive”. `C=CCn1c(-c2cccn(Cc3ccccc3)c2=O)n[nH]c1=S`: the AC50 was 12.6 µM (active). Turning to `CC(C)(N=NC(C)(C)C(=N)N)C(=N)N`, the activity, negative = inhibition was -6.94% [at 11.4 µM].

Regarding `Clc1ccccc1-c1nc(N/N=C/c2cccnc2)c2ccccc2n1`, the AC50 is 1.41 µM (active).

For the compound `CCCn1c(N)c(C(=O)CSc2nc(C)cs2)c(=O)n(C)c1=O`, the concentration at half-maximal activity (AC50) was 6.31 µM (active). The same measure, in the same setting: under `O=C(N/N=C/c1cccnc1)c1ccc([N+](=O)[O-])cc1` stands “inactive”.

`CCc1cc(C(=O)OC)c(NC(=O)CCCC(=O)O)s1`: the AC50 entry is “inactive”. For `O=c1ccnc(SCc2ccc(Cl)cc2)[nH]1`, the activity, negative = inhibition was -11.7% [at 11.4 µM].

For `COCCn1c(=O)c(C)nc2cncnc21`, the AC50 is 12.6 µM (active). Still for that read-out and setting: the value for `CC(=O)c1ccc(NC(=O)C2CC(c3ccc(F)cc3)=NO2)cc1` (configuration not stated) was “inactive”.

Consider `O[C@@H](c1cc(C(F)(F)F)nc2c(Cl)cc(Cl)cc12)[C@@H]1CCCCN1`, for which the activity, negative = inhibition was -21% [at 11.4 µM]. As for `COc1ccccc1OCCn1cc(C(=O)c2ccco2)c2ccccc21`, the concentration at half-maximal activity (AC50) is 3.98 µM (active). For `CN(C)CC[C@H](c1ccc(Br)cc1)c1ccccn1`, the AC50 result is “inactive”. The same measure, in the same setting: under `CCC1(c2ccccc2)C(=O)NCNC1=O` stands “inactive”.

Take `Cn1cc(-c2nc3cnc(Oc4ccccc4)nc3n(C)c2=O)c2ccccc21`: the AC50 result was “inactive”. On the same count and under the same terms, under `O=C(COc1ccc([N+](=O)[O-])cc1)NN=C1CCCC1` stands 25.1 µM (active). Same read-out and setting: under `CCN1CCN(CCCNC(=O)c2cc3cc4ccc(OC)cc4nc3o2)CC1` stands “inactive”; under `Cc1cc(-c2n[nH]c(=S)o2)c(C)n1-c1ccccc1`, “inactive”. Still for that read-out and setting: under `Cn1c(=O)[nH]c(=O)c2c1nc(NCCCO)n2CCCc1ccccc1` stands “inactive”; under `CC1CCN(C(=O)Nc2ccc3nsnc3c2)CC1`, “inactive”. For the compound `COc1ccc(-c2nc3cnc(N4CCN(C)CC4)nc3n(C3CC3)c2=O)cc1`, the AC50 entry is “inactive”. The same measure, in the same setting: the value for `COCCNC(=O)C1CC(c2cccc(OC)c2)=NO1` (configuration not stated) was “inactive”. Turning to `O=C(O)CCN1C(=S)CSC1=S`, the activity, negative = inhibition is -22% [at 11.4 µM]. As for `CN(Cc1cccc2ccccc12)Cc1cccc2ccccc12`, the activity, negative = inhibition is -53.9% [at 11.4 µM].

For the compound `CO/N=C(\C(=O)N[C@@H]1C(=O)N2C(C(=O)O)=C(COC(N)=O)CS[C@@H]12)c1ccco1`, the AC50 entry is “inactive”.

For the compound `O=C(O)CCc1ccc(-c2ccccc2)[nH]1`, the activity, negative = inhibition was -13.2% [at 11.4 µM].

On to `Cc1ccc(C(=O)N/N=C/c2sc(=O)n(Cc3cccc(C(=O)O)c3)c2Cl)cc1`, for which the AC50 result is “inactive”. Same read-out and setting: the value for `COc1ccc(-c2nc3cnc(OC)nc3n(C)c2=O)cc1` was 25.1 µM (active); that for `COc1ccc(-n2ccnc2SCC(=O)Nc2ccc(OC)cc2OC)cc1` was 3.98 µM (active); that for `CCNc1ncc2nc(C)c(=O)n(Cc3cccc(OC)c3)c2n1` was 7.94 µM (active). On the same count and under the same terms, under `Clc1ccccc1-c1cc(NCCN2CCOCC2)ncn1` stands “inactive”. Consider `Cc1cc2nc(CCN(C(=S)NCC(C)C)C3CCCC3)[nH]c2cc1C`, for which the concentration at half-maximal activity (AC50) is 17.8 µM (active). With `C#CCCCO/N=C1/C[C@@H](O)[C@@H](O)[C@@H]2[C@@H]3C(=O)N([C@@H](C)c4ccccc4)C(=O)[C@H]3CC[C@@H]12`, the AC50 was 3.98 µM (active).

As to `CCN(CC)Cc1c(O)c(Cl)cc2c3c(c(=O)oc12)CCCC3`, the AC50 result was “inactive”.

Regarding `COc1ccc(O[C@H]2C=C[C@@H](c3ccccc3)O[C@@H]2CO/N=C(\C)CCN2CCc3nc(-c4ccccc4)c(-c4ccccc4)cc3C2)cc1`, the activity, negative = inhibition is -57.3% [at 11.4 µM].

Consider `O=C(O)CC[P+](c1ccccc1)(c1ccccc1)c1ccccc1`, for which the activity, negative = inhibition is 9.68% [at 11.4 µM]. `N=C(N)S[C@H]1c2ccccc2-c2cc([N+](=O)[O-])ccc21`: the AC50 was 5.01 µM (active). On the same count and under the same terms, under `CC(=O)NC1C(OCCOc2ccc(Cl)cc2Cl)OC(COC(C)=O)C(OC(C)=O)C1OC(C)=O` (configuration not stated) stands 14.1 µM (active). `CC(=O)C[C@H](c1ccc([N+](=O)[O-])cc1)c1c(O)c2ccccc2oc1=O`: the AC50 result is “inactive”. `C=CCn1c(SCC(=O)NC2CCCCC2)nnc1C1CCCCC1`: the AC50 was 8.91 µM (active).

`CC(=O)OC[C@@H]1O[C@@H](O/N=C2/C[C@@H](O)[C@@H](O)[C@@H]3[C@@H]4C(=O)N(C(C)(C)C)C(=O)[C@H]4CC[C@H]23)[C@H](OC(C)=O)[C@H](OC(C)=O)[C@@H]1OC(C)=O`: the activity, negative = inhibition is -17.4% [at 11.4 µM].

As for `COCC(=O)N1CCC2(CC1)CN(C(=O)Nc1ccccc1)C2`, the AC50 result was “inactive”. On the same count and under the same terms, the value for `O=C(CCC(=O)OCc1ccc(C(=O)Oc2ccccc2)cc1)Nc1cccc2ccccc12` was “inactive”; that for `COc1ccccc1C(=O)N/C(=C/c1ccc(Br)cc1)C(=O)NCC(=O)O` was 8.91 µM (active). The same measure, in the same setting: under `O=C(Nc1nnc(C2CC2)s1)C1Cc2ccccc2CN1S(=O)(=O)c1ccccc1F` (configuration not stated) stands 7.08 µM (active).

With `CCCCSc1nc(C)cc(NC(=S)Nc2ccc(OC)cc2)n1`, the concentration at half-maximal activity (AC50) is 7.08 µM (active). Consider `CCOc1ccc(OCC)c(NC(=O)C2CCCN(S(=O)(=O)c3cccs3)C2)c1` (configuration not stated), for which the concentration at half-maximal activity (AC50) is 5.62 µM (active). `CNc1ncnc2c1ncn2[C@@H]1O[C@@H](CO)[C@H](O)[C@@H]1O`: the AC50 result was “inactive”. For `Nc1cc(Cl)ccc1Oc1ccc(Cl)cc1`, the AC50 result is “inactive”.

Turning to `Cn1cccc1C(=O)N1CCC[C@@]2(CCN(Cc3nccs3)C2)C1`, the AC50 is 15.8 µM (active). On to `COc1ccc(NC(=S)Nc2ccccc2)cc1`, for which the activity, negative = inhibition is -19.5% [at 11.4 µM]. For `CC(C)(C)NC(=O)CSc1nnc(Cc2ccc3c(c2)OCO3)n1C1CCCCC1`, the AC50 is 0.447 µM (active).

Regarding `Cc1ccc(C(=O)N(CN2CCCC2=O)c2ccccc2)cc1C`, the half-maximal activity concentration (AC50) was 12.6 µM (active). For the compound `Cc1nn(Cc2c(F)c(F)c(F)c(F)c2F)c(C)c1NC(=O)c1cccc(COc2ccccc2Cl)c1`, the concentration at half-maximal activity (AC50) was 3.98 µM (active). `CCCc1cc(=O)oc2c(CN3CCOCC3)c(O)ccc12`: the activity, negative = inhibition was 1.81% [at 2.29 µM].
